This excerpt belongs to a sample that is enriched for hits.
TDP1 cell noCPT: qHTS for Inhibitors of human tyrosyl-DNA phosphodiesterase 1 (TDP1): qHTS in cells in absence of CPT. AID 686978, 2013. Potency, µM (titrated, usually from 46.2 µM), inactives show at the top dose activity change, negative = growth inhibition, actives largely listed as inhibitors. DT40 Tdp1-/- hTDP1 cells, no CPT, ATP luminescence, 48 h. actives 15% (n = 420,000); further: potency means the concentration at half of the fitted maximal effect; nearly all actives have a fitted effect of over 55% in size
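Growth of hTDP1-complemented DT40 Tdp1-knockout cells is measured by ATP luminescence after at least 48 hr compound exposure at 37 °C, with DMSO substituting for the 20 nM CPT used in the parallel screen.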
IL-1B inflam inh: qHTS for Inhibitors of Inflammasome Signaling: IL-1-beta AlphaLISA Primary Screen. activity change, % at 57.5 µM. AID 743279, 2014. THP-1 LPS/ATP IL-1B secretion, AlphaLISA, 16 h; stronger effect = lower value. actives 4.7% (n = 360,000); in the data active means activity change below about -50%; inconclusive means mostly about -30% to -49%
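Secreted IL-1B measured by AlphaLISA bead assay after 16 h compound exposure of THP-1 cells; compounds (final up to 57.5 uM) added 1 h before LPS (250 ng/mL) and ATP (1.25 mM) stimulation; lower signal means less secretion.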
HT1080NT lethal: qHTS for induction of synthetic lethality in tumor cells producing 2HG: qHTS for the HT-1080-NT fibrosarcoma cell line. HT-1080-NT fibrosarcoma viability, CellTiter-Glo ATP luminescence, 48 h. Potency, µM (series often up to 46.1 µM), for the others: at the top dose activity, negative = less viability, usual class: cytotoxic. actives 1.6% (n = 360,000). AID 686970, 2013;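 further: NT is the 2HG producing partner of a matched IDH1 knockdown line; potency means the concentration at half of the fitted maximal effect; 0% = DMSO-treated cells and -100% = media-only wells without cells; nearly all actives have a fitted effect of over 55% in size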
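Viability of the 2HG-overproducing fibrosarcoma line after 48 hours of compound exposure at 37 degrees C was determined by luminescence with CellTiter-Glo, and concentration-effect curves were then fitted and categorized.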
TDP1 cell CPT: qHTS for Inhibitors of human tyrosyl-DNA phosphodiesterase 1 (TDP1): qHTS in cells in presence of CPT. chicken DT40 Tdp1-/-;hTDP1 cells + 20 nM CPT, ATP luminescence, 48 h. Potency, µM (titrated, usually from 46.2 µM), inactives show at the highest dose activity change, negative = growth inhibition, usual class: inhibitors. actives 12% (n = 420,000). AID 686979, 2013; further: potency means the concentration at half of the fitted maximal effect; nearly all actives have a fitted effect of over 55% in size
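Cell growth measured by CellTiter-Glo luminescence after a minimum 48 h, 37 C compound exposure with 20 nM CPT in Tdp1-knockout DT40 cells stably expressing hTDP1, seeded 400/well; qHTS titration format.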
HT1080 IDH1KD tx: qHTS for induction of synthetic lethality in tumor cells producing 2HG: qHTS for the HT-1080-IDH1KD cell line. HT-1080 IDH1 knockdown viability, ATP luminescence, 48 h. Potency, µM (titrated, usually from 46.1 µM), for the others: at the top dose activity, negative = toxicity, most hits filed as cytotoxic. actives 2% (n = 360,000). AID 686971, 2013;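 further: potency means the concentration at half of the fitted maximal effect; 0% = DMSO wells and -100% = cell-free medium wells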
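HT-1080-IDH1KD cells (IDH1 knocked down), 750/well in RPMI with 5% FBS, treated with compound 48 h at 37 degrees C. Viability by CellTiter-Glo luminescence, normalised to DMSO and no-cell wells; concentration-response curves classed.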
ALOX12 inh: Primary qHTS assay for inhibitors of human arachidonate 12S-lipoxygenase (ALOX12): Round 2; actives 1.1% (n = 580,000); AID 1671190, 2021; Potency, µM (doses to about 108 µM), for the others: at the top dose activity change, negative = inhibition, actives largely listed as inhibitors; Polyunsaturated fatty acid lipoxygenase ALOX12 (Homo sapiens), P18054; purified 12hLO, xylenol orange hydroperoxide absorbance; further: potency means the concentration at half of the fitted maximal effect
Target sequence (P18054 whole entry, looked up): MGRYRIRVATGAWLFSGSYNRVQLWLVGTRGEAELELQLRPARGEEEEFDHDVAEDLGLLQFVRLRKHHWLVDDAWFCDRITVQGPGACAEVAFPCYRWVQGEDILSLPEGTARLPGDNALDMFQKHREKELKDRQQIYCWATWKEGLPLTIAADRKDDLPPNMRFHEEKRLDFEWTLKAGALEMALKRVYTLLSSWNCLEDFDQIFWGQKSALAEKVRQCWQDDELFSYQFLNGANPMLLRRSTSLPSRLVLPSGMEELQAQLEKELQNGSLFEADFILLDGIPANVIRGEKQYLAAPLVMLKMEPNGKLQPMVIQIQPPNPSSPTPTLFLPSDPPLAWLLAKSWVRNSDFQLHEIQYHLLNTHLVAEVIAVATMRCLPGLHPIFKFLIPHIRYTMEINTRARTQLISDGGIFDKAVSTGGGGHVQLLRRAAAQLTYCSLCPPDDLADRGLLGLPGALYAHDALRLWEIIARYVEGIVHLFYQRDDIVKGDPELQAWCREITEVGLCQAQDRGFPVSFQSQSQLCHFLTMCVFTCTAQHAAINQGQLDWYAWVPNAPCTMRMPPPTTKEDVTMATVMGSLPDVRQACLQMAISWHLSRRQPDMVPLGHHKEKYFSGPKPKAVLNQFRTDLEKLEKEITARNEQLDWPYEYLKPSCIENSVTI
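Hydroperoxide product was detected by ferrous iron/xylenol orange as the 573 to 405 nm absorbance ratio. Arachidonic acid at 40 uM (final) was turned over for 30 min at room temperature by 150 nM human 12hLO, pH 7.0 Hepes buffer, after 15 min compound preincubation.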
Active calls of the source: *; ? = inconclusive; . = no result given; ! = a repeat was not active; [ ] = dose if it differs, or a comment. Unless noted, the call rests on the fitted dose curve; in most records, active means well fitted curve in the direction sought with a large enough effect; inconclusive means small, poorly fitted or top-dose-only effect, or another doubt; inactive means no such curve, though single readings can be large; an effect the other way counts as inactive or inconclusive. Unless noted, on the % scale 0 is the no-effect control and ±100 the full control effect.

SMILES	TDP1 cell noCPT	IL-1B inflam inh	HT1080NT lethal	TDP1 cell CPT	HT1080 IDH1KD tx	ALOX12 inh
COc1ccc(/C=C2\SC(=S)N(CC3CCCO3)C2=O)cc1 (stereo not drawn)	-9%	-12	4%	16%	4%	?
CC(=O)c1ccc(NC(=O)CN(C)Cc2ccccc2N2CCCCC2)cc1	.	.	.	.	.	16%
COc1ccc(CNC(=O)C(C)n2ccc3cc(S(=O)(=O)N4CCCC4)ccc32)cc1OC (stereo not drawn)	0.58µM*	.	.	0.29µM*	.	5%
CC(C)(C)n1nnnc1C(c1ccc(C(F)(F)F)cc1)N(Cc1ccccc1)Cc1ccco1 (stereo not drawn)	?	-12	?	21µM*	-28%	430%
CCN(C(=O)c1cc(Cl)ccc1OC)c1ccccc1C	21µM*	29	-3%	?	4%	411%
N#Cc1ccccc1S(=O)(=O)NC(=O)[C@H]1O[C@@H](n2cnc3c(N)ncnc32)[C@H](O)[C@@H]1O	13µM*	0	18%	?	14%	-25%
Cc1cccc(C)c1C(O)c1ncc(-c2cccc3ccccc23)[nH]1 (stereo not drawn)	16µM*	-11	?	21µM*	?	2%
COC1=CC(=O)C=C(OC)C1(O)CC(C)=O	3.7µM*	1	0%	4.1µM*	5%	4%
CS(=O)(=O)Nc1ccc(Cc2ccc(NS(C)(=O)=O)cc2)cc1	-27%	0	-6%	-8%	-9%	?
CCOc1ccc(NC(=O)Cc2cccc3ccccc23)c2cccnc12	.	.	.	.	.	-27%
O=C1CCCCC1Sc1nnc(Cc2cccs2)n1CCc1ccccc1 (stereo not drawn)	23µM*	?	-11%	?	-5%	0%
CCCCCn1c(CCCNC(=O)CC)nc2ccccc21	16µM*	38	-2%	21µM*	1%	13%
CC(C)c1ccc(/C=C(/C#N)C(=O)Nc2cccc3ncccc23)cc1	.	.	.	.	.	16µM*
CCOC(=O)C1=CCC(c2cccc(Cl)c2)N(S(=O)(=O)c2ccc(C)cc2)C1 (stereo not drawn)	12µM*	34	-18%	15µM*	?	-2%
CSc1ccc(-c2nc(CSCC(=O)NCc3cccs3)c(C)o2)cc1	.	.	.	.	.	-5%
CC(C)CC(=O)Nc1c(C(=O)N2CCN(c3ccccc3)CC2)oc2ccccc12	21µM*	.	.	15µM*	.	-4%
CCN(CC)C(CNc1nc(CCN)nc2ccccc12)c1ccco1 (stereo not drawn)	.	.	.	.	.	26%
Cn1cc(S(=O)(=O)N2CCc3ccccc32)cc1C(=O)NC(C)(C)C	2.6µM*	36	?	3.3µM*	-10%	?
CC1=C/C(=N\NC(=O)C2CC2)CC1	.	.	.	.	.	-19%
CCCCCc1nnc(NC(=O)Cc2cccs2)s1	-24%	15	0%	-20%	-1%	0%
CCCn1c(C)cc(C(=O)CSc2nnc(C(C)Oc3ccccc3F)o2)c1C (stereo not drawn)	.	.	.	.	.	10%
Cc1ccc(Nc2c(-c3ccco3)nc3ccc(C)cn23)cc1	-23%	.	.	-17%	.	-14%
O=C(C(=O)N1CCN(C(=O)Cc2ccccc2)CC1)c1cccc(C(F)(F)F)c1	.	.	.	.	.	-2%
Cc1ccc(S(=O)(=O)CCC(=O)NC2CCCCC2)cc1	15µM*	13	11%	18µM*	4%	?
CCOc1ccc(/C=C(/C#N)C(=O)Nc2cccc3ncccc23)cc1	.	.	.	.	.	-19%
SMILES	TDP1 cell noCPT	IL-1B inflam inh	HT1080NT lethal	TDP1 cell CPT	HT1080 IDH1KD tx	ALOX12 inh
CCOC(=O)C1(Cc2ccc(Cl)cc2)CCN(C(C)Cc2ccc(O)c(OC)c2)CC1 (stereo not drawn)	3.3µM*	-51*	-27%	9.2µM*	-15%	?
Cc1ccccc1CS(=O)(=O)N1CCC(C(=O)Nc2c(C)n(C)n(-c3ccccc3)c2=O)CC1	.	.	.	.	.	-23%
CCN(CC)S(=O)(=O)c1ccc(N2CCCC2)c(NC(=O)c2ccc(OC)cc2OC)c1	16µM*	?	-1%	18µM*	-2%	-11%
CN(C)S(=O)(=O)c1cccc(NC(=O)COC(=O)c2cn(-c3ccccc3)nc2-c2ccccc2)c1	21µM*	-21	-6%	?	0%	4%
CCC(C)(C)n1nnnc1C(c1cccs1)N1CCc2ccccc21 (stereo not drawn)	16µM*	3	-25%	29µM*	-9%	-10%
COc1ccc(-c2cc(C(=O)NCC3CCCO3)c3ccccc3n2)cc1 (stereo not drawn)	?	6	4%	?	-1%	-11%
CCn1nccc1C(=O)NCCC1CCN(C(=O)Nc2ccc(C)cc2)CC1	.	.	.	.	.	31%
O=NNc1nc2ccccc2n1Cc1ccccc1	2.3µM*	201	?	4.6µM*	?	-1%
COc1ccc(N2CCN(Cc3cc4c(cc3O)CCC4)CC2)cc1	21µM*	4	2%	26µM*	-10%	-3%
Cc1ccc(C=Cc2ccccn2)cc1	?	18	19%	-17%	13%	-9%
COc1ccccc1NC(=O)c1ccccc1-c1ccccc1C(=O)O	1%	1	5%	-1%	5%	4%
O=C(C[C@@H]1C/C=C\CCCC(=O)OC[C@@H]2CCCN2C1=O)N[C@H](CO)Cc1ccccc1	-8%	1	14%	4%	11%	-21%
